ChEMBL document CHEMBL1961873, “Compounds: GSK PKIS; Assays: Nanosyn kinase panel” (2012)

Tests used:
[1] = biological target: Fibroblast growth factor receptor 4 (Homo sapiens) (UniProt P22455); conditions: at 1 µM;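 also: reported figure is the averaged percent inhibition of FGFR4, from the GSK PKIS kinase screening panel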
[2] = biological target: Tyrosine-protein kinase Fgr (Homo sapiens) (UniProt P09769); conditions: at 0.1 µM
[3] = biological target: Tyrosine-protein kinase Fgr (Homo sapiens) (UniProt P09769); conditions: at 1 µM
[4] = biological target: Vascular endothelial growth factor receptor 1 (Homo sapiens) (UniProt P17948); conditions: at 0.1 µM
Sequence of Vascular endothelial growth factor receptor 1 (Homo sapiens) (P17948 whole entry): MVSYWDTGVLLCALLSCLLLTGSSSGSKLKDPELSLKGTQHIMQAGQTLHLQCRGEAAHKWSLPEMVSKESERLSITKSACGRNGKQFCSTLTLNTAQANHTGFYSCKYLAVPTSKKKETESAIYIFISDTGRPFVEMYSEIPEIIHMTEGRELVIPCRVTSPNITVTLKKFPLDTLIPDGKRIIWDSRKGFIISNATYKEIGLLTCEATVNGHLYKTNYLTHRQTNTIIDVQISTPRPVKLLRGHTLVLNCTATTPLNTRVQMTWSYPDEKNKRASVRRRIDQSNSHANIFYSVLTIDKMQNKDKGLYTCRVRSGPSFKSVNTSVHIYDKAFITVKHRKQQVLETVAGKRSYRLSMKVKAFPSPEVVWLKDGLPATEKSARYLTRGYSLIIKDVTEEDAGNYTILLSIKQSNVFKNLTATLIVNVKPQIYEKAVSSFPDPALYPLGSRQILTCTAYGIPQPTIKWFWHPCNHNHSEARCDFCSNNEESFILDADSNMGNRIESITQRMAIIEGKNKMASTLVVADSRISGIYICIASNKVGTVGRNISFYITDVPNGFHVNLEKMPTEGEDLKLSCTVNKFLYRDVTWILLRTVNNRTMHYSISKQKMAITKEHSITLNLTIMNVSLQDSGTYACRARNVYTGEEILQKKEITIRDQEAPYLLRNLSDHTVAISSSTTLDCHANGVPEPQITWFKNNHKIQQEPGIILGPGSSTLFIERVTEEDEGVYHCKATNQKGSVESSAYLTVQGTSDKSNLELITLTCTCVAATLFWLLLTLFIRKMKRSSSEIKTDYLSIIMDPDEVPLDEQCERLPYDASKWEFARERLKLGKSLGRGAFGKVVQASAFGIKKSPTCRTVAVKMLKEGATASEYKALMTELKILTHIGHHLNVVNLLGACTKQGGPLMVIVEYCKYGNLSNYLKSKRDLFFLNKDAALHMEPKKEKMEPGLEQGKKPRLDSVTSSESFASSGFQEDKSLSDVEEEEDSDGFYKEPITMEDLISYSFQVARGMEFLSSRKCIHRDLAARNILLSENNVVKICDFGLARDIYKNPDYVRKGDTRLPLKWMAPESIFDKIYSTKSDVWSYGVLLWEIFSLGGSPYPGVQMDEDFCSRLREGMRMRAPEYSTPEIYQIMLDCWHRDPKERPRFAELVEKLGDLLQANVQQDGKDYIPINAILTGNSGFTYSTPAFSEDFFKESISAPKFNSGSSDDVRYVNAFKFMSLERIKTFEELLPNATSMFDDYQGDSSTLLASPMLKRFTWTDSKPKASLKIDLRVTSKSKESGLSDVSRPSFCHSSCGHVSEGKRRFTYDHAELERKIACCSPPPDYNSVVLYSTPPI

[5] = biological target: Vascular endothelial growth factor receptor 1 (Homo sapiens) (UniProt P17948); conditions: at 1 µM
[6] = biological target: Receptor-type tyrosine-protein kinase FLT3 (Homo sapiens) (UniProt P36888); conditions: at 0.1 µM
[7] = biological target: Receptor-type tyrosine-protein kinase FLT3 (Homo sapiens) (UniProt P36888); conditions: at 1 µM
[8] = test system: T1, Receptor-type tyrosine-protein kinase FLT3 (Homo sapiens), P36888 [D835Y]; conditions: at 0.1 µM
T1 sequence (whole entry): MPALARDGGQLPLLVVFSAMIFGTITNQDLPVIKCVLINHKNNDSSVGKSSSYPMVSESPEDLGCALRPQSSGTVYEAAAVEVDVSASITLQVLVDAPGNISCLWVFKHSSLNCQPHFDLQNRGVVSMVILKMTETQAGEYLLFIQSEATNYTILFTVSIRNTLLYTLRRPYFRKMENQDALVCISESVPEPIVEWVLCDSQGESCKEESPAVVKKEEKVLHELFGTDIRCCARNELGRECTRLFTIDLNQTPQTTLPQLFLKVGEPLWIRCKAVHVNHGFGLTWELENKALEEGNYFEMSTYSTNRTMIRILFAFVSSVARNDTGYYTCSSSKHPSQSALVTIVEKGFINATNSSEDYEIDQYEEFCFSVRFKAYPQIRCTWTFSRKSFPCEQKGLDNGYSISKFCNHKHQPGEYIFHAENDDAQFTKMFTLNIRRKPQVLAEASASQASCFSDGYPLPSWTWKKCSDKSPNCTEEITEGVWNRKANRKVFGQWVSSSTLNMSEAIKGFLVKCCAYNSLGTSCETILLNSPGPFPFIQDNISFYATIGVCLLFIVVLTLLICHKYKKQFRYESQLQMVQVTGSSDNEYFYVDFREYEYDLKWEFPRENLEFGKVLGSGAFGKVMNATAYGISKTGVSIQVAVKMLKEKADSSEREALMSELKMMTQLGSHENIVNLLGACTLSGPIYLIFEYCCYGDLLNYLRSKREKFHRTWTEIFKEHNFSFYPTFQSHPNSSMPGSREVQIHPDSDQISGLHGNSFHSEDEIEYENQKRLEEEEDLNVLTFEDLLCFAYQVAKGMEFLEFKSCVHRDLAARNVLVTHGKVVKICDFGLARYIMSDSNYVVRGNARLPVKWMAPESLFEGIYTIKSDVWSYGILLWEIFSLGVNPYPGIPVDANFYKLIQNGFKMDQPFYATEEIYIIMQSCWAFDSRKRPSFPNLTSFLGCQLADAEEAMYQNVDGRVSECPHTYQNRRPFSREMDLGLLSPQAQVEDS

[9] = biological target: Non-receptor tyrosine-protein kinase TYK2 (Homo sapiens) (UniProt P29597); conditions: at 1 µM;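 also: values are mean percent inhibition of TYK2 kinase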
Sequence of Non-receptor tyrosine-protein kinase TYK2 (Homo sapiens) (P29597 whole entry): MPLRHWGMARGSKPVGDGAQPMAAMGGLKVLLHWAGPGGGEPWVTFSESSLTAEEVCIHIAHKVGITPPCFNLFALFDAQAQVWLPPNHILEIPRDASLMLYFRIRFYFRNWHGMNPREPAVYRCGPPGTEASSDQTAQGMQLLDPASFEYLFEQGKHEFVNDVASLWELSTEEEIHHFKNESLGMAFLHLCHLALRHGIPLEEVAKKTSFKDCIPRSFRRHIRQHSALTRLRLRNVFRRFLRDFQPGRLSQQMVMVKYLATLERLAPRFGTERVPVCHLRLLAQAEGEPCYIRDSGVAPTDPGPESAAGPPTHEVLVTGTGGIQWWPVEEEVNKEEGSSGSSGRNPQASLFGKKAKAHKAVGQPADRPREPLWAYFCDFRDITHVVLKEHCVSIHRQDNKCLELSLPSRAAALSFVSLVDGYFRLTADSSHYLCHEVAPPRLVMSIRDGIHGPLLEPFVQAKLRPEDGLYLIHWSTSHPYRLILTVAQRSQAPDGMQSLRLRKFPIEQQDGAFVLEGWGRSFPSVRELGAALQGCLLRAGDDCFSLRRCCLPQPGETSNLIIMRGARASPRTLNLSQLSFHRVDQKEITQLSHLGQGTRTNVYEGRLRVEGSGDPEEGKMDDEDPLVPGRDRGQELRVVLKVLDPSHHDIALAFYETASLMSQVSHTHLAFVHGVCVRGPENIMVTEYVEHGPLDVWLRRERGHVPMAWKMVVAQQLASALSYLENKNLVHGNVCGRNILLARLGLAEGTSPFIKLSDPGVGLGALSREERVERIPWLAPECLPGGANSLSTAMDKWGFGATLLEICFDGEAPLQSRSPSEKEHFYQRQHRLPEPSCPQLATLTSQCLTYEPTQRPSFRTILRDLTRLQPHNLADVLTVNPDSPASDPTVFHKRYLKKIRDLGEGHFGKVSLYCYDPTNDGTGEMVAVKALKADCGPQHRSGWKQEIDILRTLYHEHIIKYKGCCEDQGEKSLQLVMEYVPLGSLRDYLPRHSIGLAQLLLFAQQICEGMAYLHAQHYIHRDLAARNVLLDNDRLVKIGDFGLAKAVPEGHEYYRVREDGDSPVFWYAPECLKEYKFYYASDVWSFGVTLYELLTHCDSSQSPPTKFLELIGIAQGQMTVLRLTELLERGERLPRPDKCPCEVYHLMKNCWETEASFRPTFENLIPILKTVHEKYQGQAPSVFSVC

[10] = biological target: T2, Tyrosine-protein kinase receptor TYRO3 (Homo sapiens) (UniProt Q06418); conditions: at 0.1 µM
T2 sequence (whole entry): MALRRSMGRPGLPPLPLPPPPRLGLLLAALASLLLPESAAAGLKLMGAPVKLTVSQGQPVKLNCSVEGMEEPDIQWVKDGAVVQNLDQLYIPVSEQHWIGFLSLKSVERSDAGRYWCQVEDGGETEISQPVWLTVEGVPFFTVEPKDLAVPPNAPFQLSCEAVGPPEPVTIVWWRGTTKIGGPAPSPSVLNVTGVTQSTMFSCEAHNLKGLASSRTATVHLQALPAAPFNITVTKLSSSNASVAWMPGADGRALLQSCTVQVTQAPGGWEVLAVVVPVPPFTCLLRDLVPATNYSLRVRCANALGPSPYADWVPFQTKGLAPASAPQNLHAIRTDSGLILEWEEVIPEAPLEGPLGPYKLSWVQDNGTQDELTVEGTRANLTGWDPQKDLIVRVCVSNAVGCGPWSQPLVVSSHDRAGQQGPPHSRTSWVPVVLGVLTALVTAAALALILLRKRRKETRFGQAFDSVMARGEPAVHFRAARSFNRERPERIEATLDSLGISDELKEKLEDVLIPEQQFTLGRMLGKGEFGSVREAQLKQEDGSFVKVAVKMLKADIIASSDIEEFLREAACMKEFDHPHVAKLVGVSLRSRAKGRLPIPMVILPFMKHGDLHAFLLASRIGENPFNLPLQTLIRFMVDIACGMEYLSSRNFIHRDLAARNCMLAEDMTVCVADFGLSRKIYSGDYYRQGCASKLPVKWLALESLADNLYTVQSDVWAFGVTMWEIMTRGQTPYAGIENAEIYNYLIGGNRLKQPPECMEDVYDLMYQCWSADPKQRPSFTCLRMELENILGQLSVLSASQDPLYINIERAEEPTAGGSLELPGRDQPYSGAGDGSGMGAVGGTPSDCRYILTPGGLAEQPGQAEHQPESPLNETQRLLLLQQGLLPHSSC

[11] = biological target: T2, Tyrosine-protein kinase receptor TYRO3 (Homo sapiens); conditions: at 1 µM
[12] = biological target: Tyrosine-protein kinase Yes (Homo sapiens) (UniProt P07947); conditions: at 0.1 µM
Sequence of Tyrosine-protein kinase Yes (Homo sapiens) (P07947 2-543 limits assumed): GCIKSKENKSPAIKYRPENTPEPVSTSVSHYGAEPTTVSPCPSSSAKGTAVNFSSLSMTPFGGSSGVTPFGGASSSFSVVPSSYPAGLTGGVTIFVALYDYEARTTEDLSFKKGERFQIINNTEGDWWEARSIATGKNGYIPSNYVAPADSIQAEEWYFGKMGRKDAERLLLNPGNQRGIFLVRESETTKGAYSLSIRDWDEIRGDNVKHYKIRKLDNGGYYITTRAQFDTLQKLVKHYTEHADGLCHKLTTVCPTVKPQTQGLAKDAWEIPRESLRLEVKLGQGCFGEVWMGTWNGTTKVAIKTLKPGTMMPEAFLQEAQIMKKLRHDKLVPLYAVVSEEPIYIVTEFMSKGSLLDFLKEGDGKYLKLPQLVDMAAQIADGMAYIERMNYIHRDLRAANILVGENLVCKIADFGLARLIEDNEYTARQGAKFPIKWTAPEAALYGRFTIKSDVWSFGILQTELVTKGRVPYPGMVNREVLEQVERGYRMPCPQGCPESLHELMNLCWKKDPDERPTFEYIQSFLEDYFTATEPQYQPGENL

[13] = biological target: Tyrosine-protein kinase Yes (Homo sapiens) (UniProt P07947); conditions: at 1 µM
[14] = biological target: T3, Tyrosine-protein kinase ZAP-70 (Homo sapiens) (UniProt P43403); conditions: at 0.1 µM
T3 sequence (whole entry): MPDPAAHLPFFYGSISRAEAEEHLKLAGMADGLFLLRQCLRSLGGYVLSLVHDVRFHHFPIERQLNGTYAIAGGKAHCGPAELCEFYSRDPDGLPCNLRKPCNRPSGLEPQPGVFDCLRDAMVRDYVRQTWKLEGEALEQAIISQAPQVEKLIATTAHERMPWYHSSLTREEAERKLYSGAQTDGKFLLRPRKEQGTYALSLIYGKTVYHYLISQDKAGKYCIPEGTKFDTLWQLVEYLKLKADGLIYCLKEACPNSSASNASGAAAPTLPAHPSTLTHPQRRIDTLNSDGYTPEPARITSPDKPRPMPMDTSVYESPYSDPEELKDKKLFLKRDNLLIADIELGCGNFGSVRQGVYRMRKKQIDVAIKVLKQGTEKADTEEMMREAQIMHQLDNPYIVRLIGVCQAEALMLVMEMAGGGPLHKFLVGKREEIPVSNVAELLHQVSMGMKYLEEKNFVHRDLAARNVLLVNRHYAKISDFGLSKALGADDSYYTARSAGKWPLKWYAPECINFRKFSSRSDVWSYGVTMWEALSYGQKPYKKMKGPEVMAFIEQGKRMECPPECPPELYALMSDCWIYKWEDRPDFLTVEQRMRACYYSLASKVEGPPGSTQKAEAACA

[15] = biological target: T3, Tyrosine-protein kinase ZAP-70 (Homo sapiens); conditions: at 1 µM
[16] = biological target: Serine/threonine-protein kinase B-raf (Homo sapiens) (UniProt P15056); conditions: at 0.1 µM
Sequence of Serine/threonine-protein kinase B-raf (Homo sapiens) (P15056 whole entry): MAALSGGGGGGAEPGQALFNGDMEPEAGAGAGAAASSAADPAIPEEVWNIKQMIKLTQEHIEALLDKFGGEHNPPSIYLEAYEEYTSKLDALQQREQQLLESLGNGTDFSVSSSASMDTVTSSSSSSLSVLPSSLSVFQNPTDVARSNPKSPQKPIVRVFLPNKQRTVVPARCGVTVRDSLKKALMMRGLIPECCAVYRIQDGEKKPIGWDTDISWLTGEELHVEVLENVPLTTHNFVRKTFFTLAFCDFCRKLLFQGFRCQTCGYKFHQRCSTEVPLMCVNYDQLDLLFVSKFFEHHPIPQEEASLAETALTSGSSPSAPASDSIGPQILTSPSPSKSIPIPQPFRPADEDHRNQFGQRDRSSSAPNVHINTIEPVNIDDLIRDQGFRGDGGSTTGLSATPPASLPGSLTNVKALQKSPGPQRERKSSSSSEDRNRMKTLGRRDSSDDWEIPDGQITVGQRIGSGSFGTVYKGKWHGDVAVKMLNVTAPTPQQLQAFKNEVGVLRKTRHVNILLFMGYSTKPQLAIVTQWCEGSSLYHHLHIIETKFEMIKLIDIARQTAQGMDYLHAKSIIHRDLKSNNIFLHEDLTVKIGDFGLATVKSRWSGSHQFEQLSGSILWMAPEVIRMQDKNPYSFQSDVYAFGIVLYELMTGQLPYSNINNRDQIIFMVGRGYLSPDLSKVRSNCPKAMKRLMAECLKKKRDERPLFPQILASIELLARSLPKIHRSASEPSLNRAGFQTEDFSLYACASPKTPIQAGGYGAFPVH

[17] = biological target: Serine/threonine-protein kinase B-raf (Homo sapiens) (UniProt P15056); conditions: at 1 µM
[18] = test system: Serine/threonine-protein kinase B-raf (Homo sapiens), P15056 [V600E]; conditions: at 0.1 µM
Sequence of Serine/threonine-protein kinase B-raf (Homo sapiens), P15056 [V600E] (P15056 whole entry V600E): as the sequence (P15056 whole entry) above, with V600E counted along it

[19] = test system: Serine/threonine-protein kinase B-raf (Homo sapiens), P15056 [V600E]; conditions: at 1 µM
[20] = biological target: RAF proto-oncogene serine/threonine-protein kinase (Homo sapiens) (UniProt P04049); conditions: at 0.1 µM;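 also: values are mean CRAF kinase inhibition from profiling of the GSK Published Kinase Inhibitor Set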
Sequence of RAF proto-oncogene serine/threonine-protein kinase (Homo sapiens) (P04049 whole entry): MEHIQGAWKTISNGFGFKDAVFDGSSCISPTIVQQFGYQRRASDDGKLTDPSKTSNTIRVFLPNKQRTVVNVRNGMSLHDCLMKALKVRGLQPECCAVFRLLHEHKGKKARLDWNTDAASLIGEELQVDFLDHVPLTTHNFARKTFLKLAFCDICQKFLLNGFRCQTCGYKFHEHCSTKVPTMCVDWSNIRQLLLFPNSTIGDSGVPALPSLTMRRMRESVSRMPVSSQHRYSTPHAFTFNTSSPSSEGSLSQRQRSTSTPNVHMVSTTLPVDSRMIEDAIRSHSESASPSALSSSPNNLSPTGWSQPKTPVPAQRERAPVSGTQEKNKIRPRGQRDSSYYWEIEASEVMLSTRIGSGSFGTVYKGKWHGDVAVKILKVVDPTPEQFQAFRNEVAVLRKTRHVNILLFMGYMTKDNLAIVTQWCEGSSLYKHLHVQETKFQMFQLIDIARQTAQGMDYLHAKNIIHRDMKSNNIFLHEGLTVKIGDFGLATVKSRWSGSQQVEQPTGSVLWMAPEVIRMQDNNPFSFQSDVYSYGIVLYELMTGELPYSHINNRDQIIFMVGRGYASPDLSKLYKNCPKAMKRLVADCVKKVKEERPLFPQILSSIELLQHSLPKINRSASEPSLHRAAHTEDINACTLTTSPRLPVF

Sequence of Tyrosine-protein kinase Fgr (Homo sapiens) (P09769 2-529 limits assumed): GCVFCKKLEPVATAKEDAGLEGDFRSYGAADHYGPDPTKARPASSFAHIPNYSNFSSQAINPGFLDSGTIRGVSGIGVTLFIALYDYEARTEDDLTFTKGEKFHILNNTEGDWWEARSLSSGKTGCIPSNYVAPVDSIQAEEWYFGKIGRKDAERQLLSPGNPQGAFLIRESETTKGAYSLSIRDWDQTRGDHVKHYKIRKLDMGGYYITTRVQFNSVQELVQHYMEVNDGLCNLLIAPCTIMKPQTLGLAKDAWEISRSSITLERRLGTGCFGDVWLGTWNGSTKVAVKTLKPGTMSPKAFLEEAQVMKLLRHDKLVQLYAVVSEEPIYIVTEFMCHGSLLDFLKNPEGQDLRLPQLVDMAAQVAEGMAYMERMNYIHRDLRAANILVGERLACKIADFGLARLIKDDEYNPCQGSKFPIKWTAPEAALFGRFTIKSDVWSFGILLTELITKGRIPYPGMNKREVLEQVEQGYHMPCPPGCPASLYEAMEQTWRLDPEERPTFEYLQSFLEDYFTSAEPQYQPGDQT

| Structure (SMILES) | inhibition [1] [%] | inhibition [2] [%] | inhibition [3] [%] | inhibition [4] [%] | inhibition [5] [%] | inhibition [6] [%] | inhibition [7] [%] | inhibition [8] [%] | inhibition [9] [%] | inhibition [10] [%] | inhibition [11] [%] | inhibition [12] [%] | inhibition [13] [%] | inhibition [14] [%] | inhibition [15] [%] | inhibition [16] [%] | inhibition [17] [%] | inhibition [18] [%] | inhibition [19] [%] | inhibition [20] [%] |
| --- | --- | --- | --- | --- | --- | --- | --- | --- | --- | --- | --- | --- | --- | --- | --- | --- | --- | --- | --- | --- |
| COc1ccc2c(-c3ccnc(Nc4cccc(OC(F)(F)F)c4)n3)cnn2n1 | 0.68 | 5.29 | 7.16 | 1.57 | 7.39 | 3.4 | 14.3 | 3.59 | -2.09 | 4.51 | 7.73 | 2.47 | 6.34 | 0.87 | 3.62 | 6.94 | 7.89 | 5.16 | 6.12 | 1.54 |
| CC(C)(CO)CNC(=O)c1ccc2c(c1)/C(=N/Nc1ccc(S(N)(=O)=O)cc1)C(=O)N2 | -0.62 | 3.82 | 22.2 | -1.72 | 11.1 | 0.08 | 6.23 | 1.72 | 4.08 | -0.65 | 5.36 | 1.79 | 16.9 | -3.15 | 0.33 | 5.62 | 43.5 | 7.49 | 44.1 | -0.32 |
| Cc1ccc(O)cc1Nc1ccnc2cc(-c3ccccn3)ccc12 | 30.8 | 52.2 | 82.7 | 82.1 | 95.7 | 3.74 | 4.17 | 1.48 | -4 | 4.12 | 13.9 | 58.2 | 90.7 | 0.52 | 4.03 | 9.05 | 12.1 | 8.35 | 9.49 | -1.1 |
| c1ccc(-c2nc3n(c2-c2ccc4c(c2)OCO4)CCC3)nc1 | 1.32 | -0.63 | 0.17 | 1.18 | 0.86 | 1.13 | 0.36 | -1.36 | -1.07 | 0.75 | 1.8 | 1.3 | 3.94 | 4.17 | 1.94 | 2.61 | 2.48 | 2.01 | 3.56 | -0.19 |
| COc1ccc2[nH]c3c4[nH]c5ccc(OC)cc5c4c4c(c3c2c1)C(=O)NC4=O | 3.95 | 10.8 | 28 | 2.46 | 19.2 | 28.6 | 79.1 | 65 | -0.6 | 17.1 | 63.7 | 6.75 | 33.5 | 2.68 | 8.6 | 5.05 | 7.83 | 5.01 | 6.69 | -1.72 |
| COC(=O)Nc1nc2ccc(Oc3ccc(NC(=O)Nc4cccc(Cl)c4)cc3)cc2[nH]1 | -0.03 | 2.28 | 4.23 | 28.6 | 56.8 | 21.1 | 57.2 | -4.92 | -0.96 | 3.45 | 11 | 0.67 | 2.42 | 0.78 | 2.42 | 6.07 | 17.1 | 6.79 | 15.1 | -4.01 |
| COc1ccc(-c2cc(-c3c[nH]nc3-c3ccccn3)ccn2)cc1 | 6.88 | 5.33 | 4.21 | 3.66 | 8.02 | 3.81 | – | 1.47 | -4.16 | 2.81 | 4.46 | 3.5 | 7.41 | 1.69 | 2.09 | 7.54 | 6.98 | 7.82 | 6.42 | 0.24 |
